Compounds with a hit are over-represented: about 3.8% of the library has one in this group of screens.
PLK1 PBD inh – qHTS for Inhibitors of PLK1-PDB (polo-like kinase 1 - polo-box domain): Primary Screen; Serine/threonine-protein kinase PLK1 (Homo sapiens), P53350; Plk1 PBD binding of FITC phosphopeptide, fluorescence polarization; Potency, µM, usual class: inhibitors; 360,000 compounds, 2.8% hits; further: series mostly up to about 57 µM; nearly all actives have a fitted effect of over 65% in size
CBFb-RUNX1 inh – qHTS Assay for Compounds Blocking the Interaction Between CBF-beta and RUNX1 for the Treatment of Acute Myeloid Leukemia; AID 1477, 2009; 230,000 tested, under 10 active; Runt-related transcription factor 1 (Homo sapiens) + Core-binding factor subunit beta …; AlphaScreen CBFb-His/RUNX1-biotin binding, biochemical; Potency, µM (series often up to 59.8 µM), hits mostly inhibitors
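Proteins preincubated together for 20 min at RT before compound addition; 15 min later, nickel and streptavidin beads were added and left 90 min prior to AlphaScreen measurement.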
hERG WT inh – qHTS for Inhibitors of KCHN2 3.1: Wildtype qHTS; U2OS, BacMam KCNH2, thallium flux FluxOr; active compounds read low; 340,000 compounds, 0.37% hits; Voltage-gated inwardly rectifying potassium channel KCNH2 (Homo sapiens), Q12809; activity change, % at 1.84 µM;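 active means maximum activity change below -70%; inconclusive means maximum activity change between -70% and -50%; inactive means maximum activity change above -50%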
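U2OS cells transduced with wild-type KCNH2 virus are loaded with FluxOr dye for 45 min, and thallium flux is measured in kinetic reads before and after stimulation buffer. Rate constants are normalized to DMSO controls.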
KCNH2 3.1 inh – qHTS for Inhibitors of KCHN2 3.1: Mutant qHTS. Potassium voltage-gated channel subfamily H member 2, brain isoform KCNH2 3.1 (human). U2OS KCNH2 3.1, thallium flux FluxOr; active compounds read low. activity change, % (tested at about 1.8 µM). 340,000 compounds, 0.95% hits;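 active means maximum activity change below -70%; inconclusive means maximum activity change from -70% to -50%; inactive means maximum activity change above -50%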;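 further: thallium influx rate constant from kinetic fluorescence after stimulation buffer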
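Measured as rate of thallium-driven FluxOr signal in transduced U2OS cells carrying the 3.1 channel, read kinetically for 2 min upon stimulation; values are rate constants scaled to DMSO control wells.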
VDR inh – Inhibitors of the vitamin D receptor (VDR): qHTS. AID 504847, 2011. 400,000 compounds, 0.93% hits. VDR-SRC2-3 peptide fluorescence polarization, 2 h. Vitamin D3 receptor (Homo sapiens), P11473. Potency, µM, hits mostly inhibitors
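Inhibition of the VDR/SRC2-3 peptide interaction is quantified by fluorescence polarization. Compounds (23 nl, pintool) incubate with the reagents for 2 hours at ambient room temperature.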
MBNL1-CUG inh – qHTS Assay for Inhibitors of MBNL1-poly(CUG) RNA binding; 280,000 compounds, 0.036% hits; Muscleblind-like protein 1 (Homo sapiens), Q9NR56; TR-FRET MBNL1-His/biotin-(CUG)12 binding, 665/545 ratio; AID 2675, 2010; Potency, µM (highest dose often 57.5 µM), usual class: inhibitors; active means well fitted inhibition curve with a large enough effect in the signal ratio, with a control signal flat, not every such curve was filed as active; inconclusive means small, poorly fitted or top-dose-only effect, or effect the other way, or a change in a side signal; inactive means no such curve, though single readings can be large or run the other way; the % refers to the signal ratio
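Compound titration spanned 92 nM–58 uM against the MBNL1-His/biotin-(CUG)12 complex. After 60 min at room temperature with 5 nM streptavidin-XL665 and 0.055 ng/ul terbium anti-His, ratiometric 665/545 nm emission (Ex 340 nm) normalized to controls.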
A number is an active result; i = inactive; ? = inconclusive; nt = not tested or not shown. Unless noted, the call rests on the fitted dose curve; in most records, active means well fitted curve in the direction sought with a large enough effect; inconclusive means small, poorly fitted or top-dose-only effect, or another doubt; inactive means no such curve, though single readings can be large; an effect the other way counts as inactive or inconclusive.

SMILES	PLK1 PBD inh	CBFb-RUNX1 inh	hERG WT inh	KCNH2 3.1 inh	VDR inh	MBNL1-CUG inh
Cc1ccc2ccc(S(=O)(=O)NCc3ccco3)cc2c1	i	nt	i	i	i	i
CC(=O)Oc1ccc2c(c1)Oc1cc(OC(C)=O)ccc1C21OC(=O)c2ccccc21	6.7µM	i	-122	-146	i	?
O=C(CCc1ccc(S(=O)(=O)NC2CCCCC2)cc1)Nc1ccccc1	26.7µM	i	i	i	i	i
Clc1ccccc1OCc1nc(-c2ccncc2)no1	6.7µM	i	i	i	i	i
O=C(CCN1CCCCC1)N/N=C/c1ccc(Br)cc1	i	i	i	-75	i	?
Fc1ccc(NC(=S)NCc2ccc3c(c2)OCO3)cc1	i	i	i	-71.3	i	i
COc1ccc(-c2nnc3n2N=C(c2ccc(OC)c(OC)c2)CS3)cc1	nt	i	nt	nt	nt	nt
CCCCOC(=O)Nc1ccc(S(=O)(=O)Nc2nc(C)cc(C)n2)cc1	i	i	i	i	i	i
CN(c1ccc(C(=O)NCc2ccc3c(c2)OCO3)cc1)S(=O)(=O)c1ccccc1	i	i	i	i	i	i
O=S(=O)(Nc1ccc(Cl)cc1NS(=O)(=O)c1ccccc1)c1ccccc1	?	nt	i	i	i	nt
O=C(N/N=C/c1cccnc1)c1cccc(NC(=O)c2cccc(Br)c2)c1	i	nt	i	i	i	i
CCOC(=O)C(NC(C)=O)(Nc1ccc(S(=O)(=O)Nc2ncccn2)cc1)C(F)(F)F (stereo unspecified)	30µM	i	i	i	?	i
Cc1ccc(OCCCN2C(=O)C(=O)c3cccc(C)c32)cc1	?	i	i	i	?	?
Cc1cc2c(n1-c1ccc(C(=O)NCC(C)c3ccccc3)cc1)CCCC2 (stereo unspecified)	nt	nt	nt	nt	i	nt
Cc1ccc(Cl)cc1N1CCN(CC(O)COCc2ccco2)CC1 (stereo unspecified)	i	i	i	nt	i	i
Nc1c(C(=O)O)cnc2c(-c3ccc(Cl)cc3)cnn12	?	i	i	i	i	nt
COC(=S)N/C(=N\S(=O)(=O)c1ccc(Cl)cc1)c1ccccc1	24µM	nt	i	i	89µM	i
C=CC(C1=CC(=O)C(OC)=CC1=O)c1ccccc1 (stereo unspecified)	nt	?	nt	nt	8.9µM	nt
O=C(Nc1ccc2ncccc2c1)c1ccccc1	8.4µM	nt	i	i	?	i
O=C(O)C(Oc1ccc2cc(-c3ccc(Cl)cc3)c(=O)oc2c1)c1ccccc1 (stereo unspecified)	42µM	nt	i	i	i	i
CC(=O)N1CCCc2cc(S(=O)(=O)N3CCC(C(=O)Nc4ccc(C)cc4Cl)CC3)ccc21	nt	nt	nt	nt	i	nt
CN(C)CCCNC(=O)/C=C/c1ccc2c(c1)OCO2	i	i	-73.8	i	i	?
O=C(O)c1ccc[n+]([O-])c1	nt	nt	nt	nt	i	nt
COC(=O)c1[nH]c2cc(OC)ccc2c1NC(=O)CCN1CCN(c2cccc(C)c2C)CC1	i	i	i	-90.6	i	i
O=C(Nc1cc(Cl)ccc1O)c1cc2nc(-c3ccc4c(c3)OCO4)cc(C(F)(F)F)n2n1	nt	nt	nt	nt	i	nt
O=[N+]([O-])c1ccc(Cl)c(S(=O)(=O)Nc2cccc(S(=O)(=O)NC3=NCCC3)c2)c1	?	nt	i	i	79.4µM	nt
O=C(CSc1cccc[n+]1[O-])c1cc2ccccc2o1	27µM	i	i	i	i	?
Cc1nc2c(C(=O)NCCc3ccc(Cl)cc3)c[nH]n2c(=O)c1Cc1ccc(Cl)cc1	nt	nt	nt	nt	i	nt
CC(OCCN1CCCC1)(c1ccc(F)cc1)c1ccc(F)cc1	30µM	i	i	i	?	i

Compound activity from PubChem.
